# Bioassay records: PubChem, National Center for Advancing Translational Sciences (NCATS)
# This is a sample that favours compounds with a hit; in the whole collection about 7.5% have one here.
# Rab9 promoter act: qHTS Assay for Rab9 Promoter Activators; Huh7 Rab9 promoter-luciferase reporter, luminescence, 24 h; Potency, µM (series often up to 9.22 µM), for the others: at the highest dose activation, negative = inhibition, hits mostly activators; 320,000 compounds, 2.8% hits; also: % of control where 0% means no effect; nearly all actives have a fitted effect of over 60% in size
#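 Quantitative HTS format; Huh7 Rab9-luciferase reporter cells (1500/well) receive compound 2 h post-plating, incubate 24 h at 37 °C, then get luciferase reagent for 10 min before luminescence reading.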
# SMN2 splice enh: qHTS Assay for Enhancers of SMN2 Splice Variant Expression. HEK293 SMN2-luciferase splicing reporter, luminescence, 30-36 h. Potency, µM (top dose mostly 46.1 µM), for the others: top-dose activity change, positive = activation, usual class: activators. 210,000 compounds, 2.8% hits; also: % of control where 0% means no effect; nearly all actives have a fitted effect of over 55% in size
#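 HEK293 cells carry an SMN2 minigene-luciferase reporter in which exon 7 inclusion puts luciferase in frame. Cells were seeded at 2000 cells/well, attached for 10-12 hours, then exposed to compounds for 30-36 hours at 37C before ONE-Glo luminescence.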
# ELG1 genotox: qHTS screen for small molecules that induce genotoxicity in human embryonic kidney (HEK293T) cells expressing luciferase-tagged ELG1; HEK293T ELG1-luciferase reporter, luminescence, 16 h; Potency, µM (highest dose often 46 µM), for the others: at the top dose activity change, positive = activation, most hits filed as activators; 330,000 compounds, 1.3% hits; also: % of control where 0% means no effect; nearly all actives have a fitted effect of over 60% in size
#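 Cells (2,000/well) expressing the ELG1-luciferase fusion are dosed by pin tool and kept 16 hr at 37 °C, 5% CO2. Signal comes from ONE-Glo luciferase reagent after 30 min at room temperature.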
# NPC1 prom act: qHTS Assay for NPC1 Promoter Activators. Huh7 NPC1 promoter luciferase reporter, 24 h. Potency, µM (doses to about 9.22 µM), without a hit: at the highest dose activation, most hits filed as activators. 320,000 compounds, 2.4% hits; also: % of control where 0% means no effect; nearly all actives have a fitted effect of over 60% in size
#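 Stably transfected Huh7 (NPC1 promoter→luciferase), 1500 cells/well in Opti-MEM + 10% FBS, 2 h settle, then compound 24 h at 37 °C. Luminescence after 10 min with Amplite reagent.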
# FLuc counter: qHTS profiling assay for firefly luciferase inhibitor/activator using purifed enzyme and Km concentrations of substrates (counterscreen for miR-21 project); Luciferin 4-monooxygenase (Photinus pyralis), P08659; 360,000 compounds, 6.9% hits; purified FLuc, Km substrates, luminescence inhibition; Potency, µM (titrated, usually from 57.5 µM), for the others: top-dose activity change, negative = inhibition, actives largely listed as inhibitors;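 also: plate controls were vehicle for no effect and reference inhibitor for full effect; nearly all actives have a fitted effect of over 55% in size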
# Target sequence (P08659 whole entry, looked up): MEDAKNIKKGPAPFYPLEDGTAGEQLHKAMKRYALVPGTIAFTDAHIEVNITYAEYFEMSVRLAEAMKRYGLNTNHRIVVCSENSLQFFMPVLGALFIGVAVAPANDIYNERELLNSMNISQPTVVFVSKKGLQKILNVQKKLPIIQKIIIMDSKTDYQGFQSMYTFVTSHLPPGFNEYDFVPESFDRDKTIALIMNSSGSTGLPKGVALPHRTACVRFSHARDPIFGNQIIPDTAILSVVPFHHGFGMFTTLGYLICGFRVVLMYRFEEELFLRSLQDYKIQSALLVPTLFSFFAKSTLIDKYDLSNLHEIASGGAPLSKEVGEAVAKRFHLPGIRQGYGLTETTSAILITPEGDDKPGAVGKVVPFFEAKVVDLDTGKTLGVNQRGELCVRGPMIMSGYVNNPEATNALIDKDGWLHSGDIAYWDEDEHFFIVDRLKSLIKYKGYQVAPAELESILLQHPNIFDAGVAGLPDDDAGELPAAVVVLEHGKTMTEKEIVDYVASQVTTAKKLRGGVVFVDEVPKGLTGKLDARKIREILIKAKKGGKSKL
#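 Purified P. pyralis luciferase (10nM final) with 10uM D-luciferin and 10uM ATP (Km levels) in 50mM Tris acetate pH 7.5, 10mM Mg acetate, 0.01% Tween-20, 0.05% BSA; qHTS 6-point titration, ~60 µM downward; luminescence read.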
# The depositor's hits bear a star; ? = inconclusive; / = not tested or not shown; [ ] = another dose, or the depositor's remark. Calls follow the shape of the dose curve; as a rule, active = well fitted curve in the direction sought with a large enough effect; inconclusive = small, poorly fitted or top-dose-only effect, or another doubt; inactive = no such curve, though single readings can be large; an effect the other way counts as inactive or inconclusive. Potency is read from the fitted curve at half-maximal effect.
SMILES,Rab9 promoter act,SMN2 splice enh,ELG1 genotox,NPC1 prom act,FLuc counter
O=C(Nc1sc2c(c1C(=O)Nc1cccc(Cl)c1)CCCC2)c1cccs1,/,-4.2%,/,/,-19.4%
O=C(CSc1ncnc2c1cnn2-c1ccc(F)cc1)NC1CCCC1,-31.7%,/,-2.0%,-17.3%,-1.0%
COc1ccc(C(=O)Nc2ccc3nc(SCc4ccc(C)cc4)sc3c2)cc1,/,/,/,/,-1.5%
O=c1c(-c2cc(F)cc(F)c2)nc2cnc(N3CCNCC3)nc2n1CCc1ccccc1,/,-1.3%,/,/,/
CSc1cccc(NC(=O)N2CCN(c3cc(-c4noc(C)n4)ccc3C)CC2)c1,/,/,/,/,-4.8%
CCCC(=O)Nc1cc(=O)n(C)c(=O)n1C,4.0%,-19.5%,0.9%,-1.1%,0.3%
CCc1ccc(CCC(=O)O)nc1,/,2.3%[9.22 µM],/,/,/
O=C(Nc1c[nH]c(=O)[nH]c1=O)c1ccccc1Cl,-5.6%,/,5.1%,-0.8%,-3.7%
COc1ccc(-c2cc(C(=O)OCC(=O)NC3CC3)c3ccccc3n2)cc1,22.9%,/,3.2%,14.3%,3.79µM*
Cc1cccc(NC(=O)c2ccc3c(c2)OCCO3)c1C,3.16µM*,/,?,-45.0%,15.1µM*
CC(C)CC(=O)Nc1cccc(-c2csc(-c3ccccc3)n2)c1,14.9%,?,-1.6%,-0.2%,?
CCc1ccc(NC(=O)c2cccc(C(=O)Nc3ccc(CC)cc3)n2)cc1,15.6%,/,5.9%,8.6%,5.36µM*
COc1ccc(N=CC2=C(O)c3ccccc3C2=O)c(OC)c1,0.708µM*,-60.3%,0.0651µM*,?,0.0757µM*
Cc1ccc(-n2nc(C)c3cc(C(=O)O)sc32)cc1,-3.5%,8.1%,3.3%,-1.3%,19µM*
O=C(N/N=C/c1cn(-c2cccs2)nc1-c1ccccc1)c1ccc(O)cc1,3.6%,?,-19.1%,7.0%,4.26µM*
NC(=O)c1ccsc1NC(=O)c1ccc2c(c1)CCCC2,?,1.58µM*,2.59µM*,?,0.601µM*
Cc1ccc(NC(=O)c2ccco2)c(NC(=O)c2ccccc2)c1,5.3%,/,-1.3%,-1.7%,0.1%
O=C(N/N=C/c1ccc(N2CCOCC2)cc1)c1ccccn1,2.24µM*,/,?,2.51µM*,6.75µM*
Fc1cccc(Cl)c1/C=N/Nc1ccccn1,0.2%,?,12.9%,12.5%,-6.1%
CC(=O)N1CCCc2cc(S(=O)(=O)N3CCN(c4ccccc4F)CC3)ccc21,/,/,/,/,2.5%
Cc1cccn2cc(-c3cc4ccccc4oc3=O)nc12,0.141µM*,/,0.82µM*,0.112µM*,0.19µM*
CCN(CC)c1ccc(/C=c2\sc3nc4ccccc4n3c2=O)c(O)c1,2.2%,-46.0%,-19.1%,3.6%,?
CCCCCCSC1=C(C#N)C(=O)NC2(CCCCC2)S1,-2.3%,19.1%,?,2.6%,23.9µM*
CC(C)Nc1cc(C(C)(C)C)nc2c(-c3ccccc3)cnn12,2.82µM*,/,?,?,10.7µM*
COc1ccccc1NC(=S)NNC(=O)c1cc(C)nn1C,8.1%,-5.0%,2.2%,3.8%,?
O=C(C1COc2ccccc2O1)N1CCN(c2nc3c(F)cccc3s2)CC1 (configuration not stated),/,/,/,/,-5.3%
O=C(Nc1ccc(Cl)c([N+](=O)[O-])c1)c1ccc2c(c1)OCCO2,0.891µM*,/,?,?,6.01µM*
O=S(=O)(c1ccc(-c2csc(=Nc3ccc(F)cc3)n2CCCCCCO)cc1)N1CCCC1,/,-90.6%,/,/,-7.8%
O=C(NC1=NCCS1)c1sc2cc(F)ccc2c1Cl,2.24µM*,7.08µM*,?,5.01µM*,2.39µM*
